PubChem BioAssay (NCI)
This is part of a sample that, as a whole, favours compounds with a hit. Of some 79,000 tested, about 15% had one in any assay. The source made the active and inactive calls. No stated cut-off is given here; in the data, active means growth inhibition above about 70%; inactive means the rest.

Tests used:
[1] = NCI Yeast Anticancer Drug Screen. Data for the rad50 strain (AID 155);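 further: 0% = growth of vehicle-only cultures of the same strain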; conditions: S. cerevisiae rad50 strain growth inhibition; at 50.0 µM; stronger effect = higher value
Outline: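 Genetically altered yeast (DNA repair pathway); compound treatment; growth inhibition vs vehicle ctrl.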

[2] = NCI Yeast Anticancer Drug Screen. Data for the mec2-1 strain (AID 157); conditions: S. cerevisiae mec2-1 strain, at 50.0 µM, stronger effect = higher value
Outline: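 Yeast mec2-1 mutant treated with compound. Readout: growth inhibition vs vehicle controls.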

[3] = NCI Yeast Anticancer Drug Screen. Data for the sgs1 mgt1 strain (AID 161);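 further: 0% = growth of cultures given vehicle only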; conditions: S. cerevisiae sgs1 mgt1 strain, at 50.0 µM, stronger effect = higher value
Outline: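 Test agents were incubated with a DNA-repair-mutant yeast strain. Growth was then read and compared against vehicle-treated controls.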

[4] = NCI Yeast Anticancer Drug Screen. Data for the cln2 rad14 strain (AID 165);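 further: 0% = growth equal to vehicle treated cultures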; conditions: S. cerevisiae cln2 rad14 strain, at 50.0 µM, stronger effect = higher value
Outline: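 cln2 rad14 yeast strain; compound exposure; growth inhibition read vs vehicle controls.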

[5] = NCI Yeast Anticancer Drug Screen. Data for the bub3 strain (AID 167); conditions: S. cerevisiae bub3 mutant strain, at 50.0 µM, stronger effect = higher value
Outline: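 Yeast carrying a defined mutation is treated with each compound, and growth is compared with that of vehicle-exposed cells to give inhibition.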

[6] = NCI Yeast Anticancer Drug Screen. Data for the mlh1 rad18 strain (AID 175); conditions: S. cerevisiae mlh1 rad18 strain growth inhibition; at 50.0 µM; stronger effect = higher value
Outline: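 Yeast w/ defined DNA-repair lesions; compound exposure; growth vs vehicle controls → % inhibition.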

Measured: growth inhibition

CCCCCCCCCCCCOc1ccc(Sc2ccc(OCCCCCCCCCCCC)cc2C)c(C)c1
inactive: [1] -16.2% | [2] -8.05% | [3] -0.95% | [4] -26.2% | [5] 6.35% | [6] -11.2%

Cn1c(Cc2ccccc2)c([N+](=O)[O-])c(=O)n(C)c1=O
inactive: [1] -0.2% | [2] -5.25% | [3] -2.1% | [4] -8.2% | [5] -6.35% | [6] -2.4%

O=C1NC(=O)C(c2ccccc2)(C2CCOCC2)N1 (configuration not stated)
inactive: [1] 11.1% | [2] 3.05% | [3] -2.65% | [4] -54.9% | [5] -9.65% | [6] 28.4%

CCOC(=O)C1=[N+]([O-])OC2=C(O)CCCC21 (configuration not stated)
inactive: [1] 5.7% | [2] 2.25% | [3] 9.05% | [4] -8.85% | [5] 2.4% | [6] -19.3%

O=C(CC(=O)C(F)(F)F)Nc1cccc2ccccc12
inactive: [1] 6.65% | [2] -3.1% | [3] 10.6% | [4] -84.5% | [5] 0.1% | [6] 1.05%

CN(C)S(=O)(=O)N(C)C
inactive: [1] -1.55% | [2] 6.4% | [3] 15.4% | [4] 6.1% | [5] -8.45% | [6] 26.2%

CC1=C/C(=C(/c2cccc(S(=O)(=O)O)c2)c2cc(C)c(O)c(C(=O)O)c2)C=C(C(=O)O)C1=O
inactive: [1] 4.4% | [2] -21.8% | [3] -3.7% | [4] 25.2% | [5] -3.7% | [6] 9.05%

CC(C)(C)CC(C)(C)c1ccc(OCc2ccc(C(F)(F)F)cc2)cc1
inactive: [1] 14.2% | [2] 10.9% | [3] 5.1% | [4] 13.4% | [5] -4.8% | [6] -1.7%

Cc1c2cnccc2c(CO)c2[nH]c3ccccc3c12
inactive: [1] 11.6% | [2] -10.2% | [3] 8.2% | [4] 4.6% | [5] -10.9% | [6] 59.7%

O=C(Nc1cc([N+](=O)[O-])ccc1F)Oc1ccc(OCc2ccccc2)cc1
inactive: [1] 11.9% | [2] -1.5% | [3] 9.9% | [4] -47.2% | [5] -2.55% | [6] 18.2%

CC1(C)COC(=O)/C1=C/C#N
inactive: [1] 5.1% | [2] 2.6% | [3] -1.5% | [4] -38.5% | [5] -12.4% | [6] 12.3%

[CH3][Ga]([CH3])[O]c1ccccc1C=O
inactive: [1] -3.6% | [2] -17.6% | [3] -10.8% | [4] -80.7% | [5] -30.3% | [6] -21.4%

CC(C)C(=O)Nc1nc(OCCc2ccc([N+](=O)[O-])cc2)c2ncn(C3CC(O)C(CO)O3)c2n1 (configuration not stated)
inactive: [1] 3.5% | [2] -0.2% | [3] 5.8% | [4] 8.5% | [5] -0.75% | [6] -11.8%

CCOC(=O)C(=O)Nc1ccccc1OCC
inactive: [1] 3.3% | [2] 11.2% | [3] -11.2% | [4] -27.7% | [5] 0.9% | [6] 4.2%

CNC(=S)N(C1CCCCC1)C1CCCCC1
inactive: [1] 26% | [2] -13.4% | [3] -2.2% | [4] -15% | [5] -10.1% | [6] 37%

CC(=O)N1Cc2cncnc2C1
inactive: [1] -0.8% | [2] 5.95% | [3] -2.5% | [4] -17.1% | [5] -0.95% | [6] 23.7%

CC(C)c1ccc(CN)cc1
inactive: [1] -23.4% | [2] -39.2% | [3] -29.8% | [4] 6.5% | [5] -36.8% | [6] -17.5%

O=[N+]([O-])c1cc([N+](=O)[O-])c(/C=C/c2ccccc2Cl)cc1/C=C/c1ccccc1Cl
inactive: [1] -10.2% | [2] 13.4% | [3] 15.8% | [4] -19.6% | [5] 0.05% | [6] 0.5%

C[P+](Cc1ccc([N+](=O)[O-])cc1)(c1ccccc1)c1ccccc1
inactive: [1] -2.85% | [2] -19.1% | [3] -3.15% | [4] -1.7% | [5] -9.8% | [6] -7.15%

O=c1c2cnc3cc(Cl)ccc3c2[nH]n1-c1ccc(Cl)cc1
inactive: [1] -1.3% | [2] 0.45% | [3] 1.85% | [4] -2.55% | [5] 2.75% | [6] 2.9%

CC1=C(C)CN(CCC(=O)O)C(C(N)=O)C1 (configuration not stated)
inactive: [1] -11.9% | [2] -2.3% | [3] -3.8% | [4] 17.5% | [5] 18.5% | [6] -10.1%

C=C(C)C(=O)OC1CC2(C)OC2CC(OC(C)=O)/C(C)=C/C2OC(=O)C(=C)C21 (configuration not stated)
inactive: [1] 20.8% | [2] 49.7% | [3] 31.7% | [4] 39.5% | [5] 46.6% | [6] -7.5%

CN(C)CCCNC(=O)NCCCCCCNC(=O)NCCCN(C)C
inactive: [1] 13.1% | [2] -9.85% | [3] 31.7% | [4] 18.4% | [5] 32.4% | [6] 19%

CN1CC(=O)N(C(=O)c2ccccc2)C1=N
inactive: [1] -6.6% | [2] -17.2% | [3] -6.4% | [4] -17.9% | [5] -2.15% | [6] 9.55%

CCCCON1C[C@H](OC(C)=O)C(OC(C)=O)[C@H](OC(C)=O)C1 (some centres not stated)
inactive: [1] -44.8% | [2] -15.9% | [3] -39.1% | [4] -10.4% | [5] 16.9% | [6] -24.6%

O=C(COc1ccc(Cl)cc1)Nc1nccs1
inactive: [1] 4.95% | [2] 32% | [3] 26.6% | [4] 5.7% | [5] 20.4% | [6] 21.4%

CC(=O)/C(N=Nc1ccccc1SCCC#N)=C(\C)O
inactive: [1] 12.2% | [2] -2.55% | [3] -8.1% | [4] -28.6% | [5] 9.15% | [6] 1.5%

Nc1ccc(-c2csc(Nc3ccnc4cc(Cl)ccc34)n2)cc1
inactive: [1] -1.75% | [2] -5.4% | [3] 4.25% | [4] -7.85% | [5] 18.9% | [6] 7.6%

CCCCOC(=O)C(=O)C(CC(C(=O)Cc1ccccc1)c1ccccc1)C(=O)C=C(C)C (configuration not stated)
inactive: [1] -0.1% | [2] -5.3% | [3] -0.7% | [4] -12.1% | [5] 27.2% | [6] -18.2%

Cc1ccc([N+](=O)[O-])cc1NC(=O)COc1ccc(Cl)cc1Cl
inactive: [1] 6.25% | [2] 0.55% | [3] 13.5% | [4] 10.2% | [5] 1.85% | [6] 1.15%

CCCCCC[N+]12CC=C3COC(=O)C(C)(O)C(C)(O)C(C)C(=O)OC(CC1)C32 (configuration not stated)
inactive: [1] 0.7% | [2] -6.15% | [3] -0.25% | [4] 13.7% | [5] -3.35% | [6] 7.85%

CCOC(=O)c1cn2c(nc1=O)N[C@H]1CCCC[C@@H]12
inactive: [1] 37.8% | [2] 11.1% | [3] 0.4% | [4] -2.45% | [5] 8.4% | [6] -1%

COc1cc2cccc(NC(=O)c3cc(OC)c(OC)c(OC)c3Br)c2cc1OC
inactive: [1] 31.4% | [2] 12.4% | [3] 16.6% | [4] 19.6% | [5] 44.5% | [6] 20.7%

COc1ccc(C=Nc2c(N)[nH]c(=S)[nH]c2=O)cc1
inactive: [1] -15% | [2] -12.8% | [3] -4.15% | [4] 0.7% | [5] -27.8% | [6] -51.7%

CCCCCCCCC(=O)N1SC(NC(=O)OC)=Nc2ccccc21
active: [1] 98.2% | [2] 98.2% | [3] 98% | [4] 90.2% | [5] 97% | [6] 98.1%

CC(C)(C)OC(=O)N1CCCC1C(=O)NCCNc1ccc(NCCNC(=O)C2CCCN2C(=O)OC(C)(C)C)c2c1C(=O)c1ccccc1C2=O (configuration not stated)
inactive: [1] 13.8% | [2] 13.4% | [3] 21.4% | [4] 52.4% | [5] 2.35% | [6] -25%

COc1ccc(/C(=C/n2ccnc2)C(O)c2ccc(OC)c(OC)c2)cc1OC (configuration not stated)
inactive: [1] -16.5% | [2] -11.8% | [3] -31.8% | [4] -2.25% | [5] -2.8% | [6] -11.3%

CCc1ccc2c(OC(C)=O)c3ccccc3c(OC(C)=O)c2c1
inactive: [1] 36.4% | [2] 41.3% | [3] 33.4% | [4] 18.2% | [5] 46%
active: [6] 74.6%

CC(C)(C)OC(=O)CNC(=O)C(CSC(c1ccccc1)(c1ccccc1)c1ccccc1)N1C(=O)c2ccccc2C1=O (configuration not stated)
inactive: [1] 45.9% | [2] 32.5% | [3] 46.2% | [4] 31.9% | [6] 49.5%
active: [5] 73.6%

CC(=O)N1CCOCC1
inactive: [1] 23.1% | [2] 1.55% | [3] 11.1% | [4] -28.6% | [5] -1.8% | [6] 21.1%

O=[N+]([O-])c1ccc(Nc2ccc(Cl)cc2)c2nonc12
inactive: [1] -24.7% | [2] -7.9% | [3] 25.7% | [4] 18.4% | [5] 8.85% | [6] 23.4%

Cc1c(COC(=O)NC(C)C)c(COC(=O)NC(C)C)c2n1CS(=O)(=O)C2
inactive: [1] -16.2% | [2] 6.55% | [3] -3.2% | [4] 7.3% | [5] -5.7% | [6] 6.35%
